Screening data: PubChem, National Center for Advancing Translational Sciences (NCATS)
Most compounds without a hit are left out; they make up all but 11% or so of the library.
Tau FP inhib – inhibitors of human tau fibril formation | P10636 | Potency, µM (titrated, usually from 57.7 µM), inactives show top-dose activity, negative = inhibition, most hits filed as inhibitors | AID 1468 | 280,000 tested, 0.39% active | K18 P301L tau heparin fibrillization, Alexa594 FP, 6 h; also: potency is read from the fitted curve at half-maximal effect; nearly all actives have a fitted effect of over 55% in size
Target sequence (P10636 561-689 P618L limits assumed): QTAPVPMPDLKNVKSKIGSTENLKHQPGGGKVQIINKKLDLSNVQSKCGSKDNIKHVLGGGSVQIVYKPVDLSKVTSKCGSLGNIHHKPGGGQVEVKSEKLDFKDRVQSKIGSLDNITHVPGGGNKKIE
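Heparin (20 uM) drove fibril formation of recombinant tau K18 P301L, 15 uM unlabeled with 0.24 uM Alexa 594 label, for 6 hr at 37 C in 100 mM sodium acetate pH 7. Fluorescence polarization (555/632 nm) read 1 hr after 30 uM ThT.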
Tau ThT inhib – inhibitors of human tau fibril formation, thioflavin T binding. P10636. recombinant tau K18 P301L, heparin-induced fibrillization, ThT fluorescence. Potency, µM (series often up to 57.4 µM), inactives show top-dose activity, negative = inhibition, usual class: inhibitors. 270,000 tested, 2.1% active. AID 1460; also: potency is read from the fitted curve at half-maximal effect; nearly all actives have a fitted effect of over 55% in size
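K18 P301L tau (15 uM + 0.24 uM Alexa 594-tagged), heparin 20 uM, NaOAc pH 7, 6 h 37 C; ThT 30 uM, 1 h RT, ex 450/em 510 nm.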
Tau fluor counter – counter-screen for tau fibril formation inhibitors | Potency, µM (series often up to 57.7 µM), for the others: at the highest dose activity change, negative = decrease | tau K18 P301L (four-repeat tau fragment) Alexa594 fluorescence, heparin fibrillization | 280,000 tested, 0.93% active; also: potency is read from the fitted curve at half-maximal effect; nearly all actives have a fitted effect of over 55% in size
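Human K18 P301L tau (15 uM unlabeled plus 0.24 uM Alexa 594-labeled, final) in 100 mM sodium acetate pH 7 was mixed with compound and 20 uM heparin and incubated 6 hr at 37 C.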
G9a block – G9a (human) methyltransferase inhibition; G9a H3K9 monomethylation, AlphaScreen, 2 h; Potency, µM (titrated, usually from 102 µM), inactives show top-dose activity, negative = inhibition, hits mostly inhibitors; 350,000 tested, 8.8% active; also: potency is read from the fitted curve at half-maximal effect; nearly all actives have a fitted effect of over 75% in size
Target sequence (Q96KQ7 913-1193 limits assumed): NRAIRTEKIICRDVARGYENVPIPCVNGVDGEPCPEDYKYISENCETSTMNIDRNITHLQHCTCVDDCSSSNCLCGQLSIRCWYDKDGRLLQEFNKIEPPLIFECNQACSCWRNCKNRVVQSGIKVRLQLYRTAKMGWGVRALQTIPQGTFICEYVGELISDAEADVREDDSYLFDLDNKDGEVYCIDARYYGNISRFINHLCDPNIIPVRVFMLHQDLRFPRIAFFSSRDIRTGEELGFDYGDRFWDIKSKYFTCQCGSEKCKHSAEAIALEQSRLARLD
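Methyltransferase reactions run at room temperature for 2 h (20 nM enzyme, 500 nM biotin-H3K9 peptide, 20 uM SAM) after a 15 min compound preincubation; product detected by AlphaScreen beads and anti-H3K9me1 antibody.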
FBPA coupling cs – coupling enzyme interference in Giardia aldolase counter-screen; coupling enzyme system counterscreen, AmpLite Red fluorescence; activity change, negative = inhibition, % at 58.2 µM, hits read low; 290,000 tested, 0.67% active; AID 2472; in the data active = activity change below about -30%
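Coupling enzymes only (glyceraldehyde-3-phosphate) + compound, at 57.5 uM final, 10 min RT; add substrate/coupling/AmpLite Red mix, 20 min RT; fluorescence ex 525/em 598 nm. Actives flag coupling-system interference.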
Sfp inh – Sfp phosphopantetheinyl transferase inhibition; Biochemical Sfp PPTase activity, qHTS; Potency, µM, without a hit: largest response in the series, negative = inhibition, actives largely listed as inhibitors; Q9F4F7; AID 1490; 310,000 tested, 3.5% active;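 also: the enzyme is Sfp with the accession as filed and its product quenches rhodamine fluorescence; potency is read from the fitted curve at half-maximal effect; 0% = enzyme reaction without inhibitor and -100% = no enzyme wells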
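Step 1, compound plus 15 nM Sfp-PPTase, 15 min, room temperature. Step 2, add rhodamine-CoA (5 uM) and BHQ-2-YbbR (12.5 uM). Step 3, read 525/598 nm fluorescence at 0 and 30 min.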
Active calls of the source: *; [ ] = another dose, or the depositor's remark. Unless noted, calls follow the shape of the dose curve; as a rule, active = well fitted curve in the direction sought with a large enough effect; inconclusive = small, poorly fitted or top-dose-only effect, or another doubt; inactive = no such curve, though single readings can be large; an effect the other way counts as inactive or inconclusive. Unless noted, % is scaled to controls: 0 for no effect and ±100 for the full control effect.

Results for CN(C)c1ccc(/C=N/Nc2cccc(C(=O)O)c2)cc1 ?
G9a block: 7.9µM*; FBPA coupling cs: 1; Sfp inh: -30%

How did Cc1cc(F)ccc1NS(=O)(=O)c1c(C(=O)N2CCOCC2)c(C)n(C)c1C do in these assays?
G9a block: 6%; FBPA coupling cs: -4; Sfp inh: 12%

Results for COc1ccc(NC(=O)CN(C)CCOc2ccc(Cl)cc2)cc1OC ?
G9a block: 45µM*; FBPA coupling cs: 0; Sfp inh: -24%

What do the screens show for `COc1cc(C(=S)N2CCCC2)ccc1OCc1ccc(C)cc1`?
G9a block: 32µM*; FBPA coupling cs: 0; Sfp inh: -18%

What do the screens show for `CCCCc1nc(N2CCN(C(=O)c3ccco3)CC2)c(C#N)c2c1CCCC2`?
G9a block: -11%; Sfp inh: 45µM*

How did CCN(CC)c1ccc(/C=C2/C(=O)ON=C2C)cc1 do in these assays?
Tau FP inhib: -6%; Tau ThT inhib: 8.9µM*; Tau fluor counter: -28%; G9a block: 45µM*; FBPA coupling cs: -1; Sfp inh: -16%

How did CN(CCO)CCOCCOc1cccc2ccccc12 do in these assays?
Tau FP inhib: 3%; Tau ThT inhib: -4%; Tau fluor counter: 1%; G9a block: inconclusive; FBPA coupling cs: -47*; Sfp inh: inconclusive

How did Cc1cc(C)cc(NC(=O)CN2CCCN(S(=O)(=O)c3ccc(Br)s3)CC2)c1 do in these assays?
Tau FP inhib: 1%; Tau ThT inhib: inconclusive; Tau fluor counter: -24%; G9a block: -2%[12.7 µM]; FBPA coupling cs: -2; Sfp inh: -6%

Results for O=C(O)c1ccc(CSc2nc3ccccc3c(=O)n2-c2ccccc2)cc1 ?
G9a block: 7%; FBPA coupling cs: 20; Sfp inh: 25%

Results for Cc1cc([N+](=O)[O-])cc([N+](=O)[O-])c1NCC(C)C ?
Tau FP inhib: 12%; Tau ThT inhib: inconclusive; Tau fluor counter: inconclusive; G9a block: 16µM*; FBPA coupling cs: 2; Sfp inh: -4%

How did CC(C)(C)c1ccc(S(=O)(=O)NCC(=O)Nc2sc3c(c2C(N)=O)CCCC3)cc1 do in these assays?
Tau FP inhib: -15%; Tau ThT inhib: -21%; Tau fluor counter: -25%; G9a block: 50µM*; FBPA coupling cs: 1; Sfp inh: -7%

What do the screens show for `CCOC(=O)C1CCN(C(c2ccccc2)c2c(O)cc(C)n(Cc3ccco3)c2=O)CC1` (stereo not given)?
Tau FP inhib: -5%; Tau ThT inhib: inconclusive; Tau fluor counter: -3%; G9a block: -49%[59 µM]

How did Cc1ccc(Nc2nc(CSc3nnnn3-c3ccccc3)cs2)cc1 do in these assays?
Tau FP inhib: 13%; Tau ThT inhib: inconclusive; Tau fluor counter: 11µM*[quencher]; G9a block: inconclusive; FBPA coupling cs: 3; Sfp inh: -9%

Results for Cc1cc(N=NC(=O)c2ccccc2)ccc1O ?
Tau FP inhib: inconclusive; Tau ThT inhib: inconclusive; Tau fluor counter: -22%; G9a block: inconclusive; FBPA coupling cs: -10; Sfp inh: 50µM*

How did CCCCN(CC)CCCNC(=O)c1ccc2c(c1)NC(=O)CN2C do in these assays?
Tau FP inhib: 0%; Tau ThT inhib: -16%; Tau fluor counter: -16%; G9a block: -28%[59 µM]

Results for CCS(=O)(=O)n1nc(-c2ccco2)nc1NCc1ccc(C(C)C)cc1 ?
Tau FP inhib: -1%; Tau ThT inhib: 2%; Tau fluor counter: -19%; G9a block: inconclusive

How did CC(=O)c1c(C)nc(-c2ccc(Cl)cc2)nc1N=CN(C)C do in these assays?
Tau FP inhib: -2%; Tau ThT inhib: -4%; Tau fluor counter: -7%; G9a block: 3.5µM*; FBPA coupling cs: 4; Sfp inh: inconclusive

What do the screens show for `CCC(=O)Nc1ccc(CC)cc1-c1nc2ccccc2n(CC(=O)c2ccc(OC)cc2)c1=O`?
Tau FP inhib: inconclusive; Tau ThT inhib: -7%; Tau fluor counter: -3%; G9a block: -22%[59 µM]

What do the screens show for `Cn1c(=O)n(Cc2ccco2)c(=N)c2c3c(sc21)CCC3`?
Tau FP inhib: 0%; Tau ThT inhib: -2%; Tau fluor counter: -4%; G9a block: -2%[59 µM]; FBPA coupling cs: 4; Sfp inh: -11%

Results for COCC1CCN(Cc2nc(-c3ccc4c(c3)OCO4)no2)C1 (stereo not given) ?
Tau FP inhib: 5%; Tau ThT inhib: 0%; Tau fluor counter: -6%; G9a block: -28%; FBPA coupling cs: 1; Sfp inh: 19%

How did Cc1c(O)ccc(/C=N/Nc2nc(-c3cccnc3)nc3ccccc23)c1O do in these assays?
Tau FP inhib: inconclusive; Tau ThT inhib: inconclusive; Tau fluor counter: inconclusive; FBPA coupling cs: -1; Sfp inh: inconclusive

How did Cc1nc(N2CCN(C(=O)c3ccco3)CC2)c2c3c(sc2n1)CCC3 do in these assays?
Tau FP inhib: -1%; Tau ThT inhib: -21%; Tau fluor counter: -9%; G9a block: 32µM*; FBPA coupling cs: 6; Sfp inh: 50µM*

What do the screens show for `CCOC(=O)c1sc(NC(=O)CSc2nc(-c3ccco3)cc(C(F)(F)F)n2)c(C(=O)OC)c1C`?
Tau FP inhib: -4%; Tau ThT inhib: -5%; Tau fluor counter: -9%; G9a block: 8%[0.501 µM]; FBPA coupling cs: -1; Sfp inh: -12%

What do the screens show for `COc1ccc(CCNC(=O)c2c(O)nc3c(C)cccn3c2=O)cc1OC`?
Tau FP inhib: -5%; Tau ThT inhib: -14%; Tau fluor counter: -16%; G9a block: -38%[59 µM]

What do the screens show for `COc1cc(CNCc2cc(OC)ccc2OC)cc(OC)c1`?
G9a block: 25µM*; FBPA coupling cs: -2; Sfp inh: -5%

Results for O=C(NC1(C(F)(F)F)N=C2SCCN2C1=O)C1CCCCC1 (stereo not given) ?
Tau FP inhib: inconclusive; Tau ThT inhib: inconclusive; Tau fluor counter: -15%; G9a block: 9%[59 µM]; FBPA coupling cs: 6; Sfp inh: 63µM*

What do the screens show for `Cc1ccc(-n2c(Cc3noc4ccccc34)n[nH]c2=S)cc1`?
Tau FP inhib: 4%; Tau ThT inhib: 5%; Tau fluor counter: 3%; FBPA coupling cs: 0; Sfp inh: 0%

Results for Nc1cc2nc3ccccc3oc-2cc1=O ?
Tau FP inhib: 11µM*; Tau ThT inhib: 7.1µM*; Tau fluor counter: inconclusive; FBPA coupling cs: -25; Sfp inh: 22µM*

What do the screens show for `C=CS(=O)(=O)c1sc(Cl)c(N2CCOCC2)c1[N+](=O)[O-]`?
Tau FP inhib: -2%; Tau ThT inhib: 3.5µM*; Tau fluor counter: inconclusive; G9a block: 8.9µM*; FBPA coupling cs: 7; Sfp inh: 22µM*
